Screening results (PubChem BioAssay)
The list is not random: actives were taken first. Their share in the collection is about 3.4%.
PAFAH2 FP inh = PAFAH2 enzyme inhibitors, primary screen, biochemical, fluorescence polarization, human. recombinant PAFAH2, FP-rhodamine activity probe. Platelet-activating factor acetylhydrolase 2, cytoplasmic (Homo sapiens), Q99487. actives 0.99% (n = 340,000). inhibition, % at 3.39 µM;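 active = inhibition above the mean over all tested compounds plus 3 SD, cut at about 30% in these data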;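 note: inhibitors block probe labeling of enzyme so polarization drops; 0% = enzyme with DMSO and 100% = wells lacking PAFAH2 protein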
PP1 counter = PP1-alpha phosphatase inhibitors, primary screen, counter-screen for PP5 inhibitor project, biochemical, fluorescence, OMFP substrate, single point | AID 2235, 2010 | actives 0.9% (n = 320,000) | Serine/threonine-protein phosphatase PP1-alpha catalytic subunit (Homo sapiens), P62136 | purified PP1alpha | inhibition, % at 6.7 µM;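 active = inhibition above the mean inhibition of all tested compounds plus 3 SD, computed separately for each screening campaign, cut at about 15% in these data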
Target sequence (P62136 whole entry, looked up): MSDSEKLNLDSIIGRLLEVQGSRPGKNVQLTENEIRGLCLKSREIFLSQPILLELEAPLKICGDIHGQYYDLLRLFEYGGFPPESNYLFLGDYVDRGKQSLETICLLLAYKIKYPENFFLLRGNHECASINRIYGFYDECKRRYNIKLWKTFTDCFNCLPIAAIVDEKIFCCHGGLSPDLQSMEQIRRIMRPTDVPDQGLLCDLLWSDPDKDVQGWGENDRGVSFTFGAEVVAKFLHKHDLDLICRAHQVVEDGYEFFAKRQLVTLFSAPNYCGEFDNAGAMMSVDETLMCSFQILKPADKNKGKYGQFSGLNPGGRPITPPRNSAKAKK
pPAFAH FP inh = pPAFAH enzyme inhibitors, primary screen, biochemical, fluorescence polarization, human. recombinant pPAFAH, FP-rhodamine probe fluorescence polarization. inhibition, % at 3.39 µM. actives 1.5% (n = 330,000). AID 463082, 2010;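 active = inhibition above the mean inhibition across the screen plus 3 SD, cut at about 25% in these data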;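 note: inhibitors block binding of the rhodamine activity-based probe so polarization drops; 0% = enzyme with DMSO and 100% = wells lacking pPAFAH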
PAFAH1B2 FP inh = PAFAH1B2 enzyme inhibitors, primary screen, biochemical, fluorescence polarization, human; recombinant PAFAH1B2, FP-rhodamine activity probe; inhibition, % at 3.39 µM; actives 1.2% (n = 340,000); AID 492953, 2010;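 active = inhibition above the mean of all tested compounds plus 3 SD, cut at about 24% in these data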;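 note: 0% = enzyme with DMSO and 100% = wells lacking PAFAH1B2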
PP5 primary = PP5 phosphatase inhibitors, primary screen, biochemical, fluorescence. Serine/threonine-protein phosphatase 5 (Homo sapiens), P53041. purified PP5c, OMFP substrate fluorescence. inhibition, % at 6.7 µM. actives 0.18% (n = 320,000);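 active = inhibition above the campaign's mean inhibition across all tested compounds plus 3 SD, cut at about 9.5% in these data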;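 note: 0% = DMSO only and 100% = 100 µM cantharidin control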
PAFAH1B3 inh = PAFAH1B3 enzyme inhibitors, primary screen, biochemical, fluorescence polarization, human; Platelet-activating factor acetylhydrolase IB subunit alpha1 (Homo sapiens), Q15102; recombinant PAFAH1B3, FP-rhodamine probe; inhibition, % at 3.39 µM; actives 0.28% (n = 340,000);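 active = inhibition above the screen-wide average of all tested compounds plus 3 SD, cut at about 25% in these data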;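 note: 0% = enzyme with DMSO only and 100% = wells lacking PAFAH1B3 protein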
Target sequence (Q15102 whole entry, looked up): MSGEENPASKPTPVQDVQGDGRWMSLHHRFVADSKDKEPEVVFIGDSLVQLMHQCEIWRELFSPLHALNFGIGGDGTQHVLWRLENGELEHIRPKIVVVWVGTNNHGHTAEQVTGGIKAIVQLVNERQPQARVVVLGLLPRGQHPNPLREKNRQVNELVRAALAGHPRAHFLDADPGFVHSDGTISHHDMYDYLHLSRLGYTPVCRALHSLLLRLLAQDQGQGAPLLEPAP
* hit, by the source's call; / = not tested or not shown.

SMILES | PAFAH2 FP inh | PP1 counter | pPAFAH FP inh | PAFAH1B2 FP inh | PP5 primary | PAFAH1B3 inh
O=C(CCc1c[nH]c2ccccc12)N1CCCC1 | 0 | 0 | 6 | 4 | 3 | 7
NC(=O)[C@H]1CC2(CC(c3cccc(NC(=O)CC(c4ccccc4)c4ccccc4)c3)=NO2)CN1C(=O)C(c1ccccc1)c1ccccc1 (stereo partly drawn) | -54 | 17* | -14 | -20 | 3 | -38
CCNc1nc(NC(C)(C)C)nc(SC(C(C)=O)C(C)=O)n1 | -12 | 0 | -1 | 25* | 2 | 1
CCOC(=O)Cc1c(C)nc2c(-c3cccc(Br)c3)cnn2c1C | -6 | 2 | 0 | 3 | 1 | 11
O=S(=O)(NCCC1=CCCCC1)c1cccc(S(=O)(=O)N2CCOCC2)c1 | -3 | -3 | 30* | 10 | 2 | 3
O=Cc1ccc(C(=O)OCC(=O)NCc2ccco2)cc1 | 20 | / | -5 | -1 | / | 2
Cc1cc(C(=O)OCC(=O)Nc2ccc(F)cc2F)c(C)o1 | 45* | 2 | 4 | 9 | 0 | 3
C=C(C)C(COc1c2occc2cc2ccc(=O)oc12)OC(C)(C)C(O)COc1c2occc2cc2ccc(=O)oc12 (stereo not drawn) | 1 | / | 7 | 66* | / | 7
Cc1nnc(SCc2ccc(Cl)cc2Cl)[nH]c1=O | 12 | -3 | 21 | 27* | -1 | 6
Cc1ccc2[nH]c(O)c(N=NC(=O)c3ccc(NS(=O)(=O)c4cccs4)cc3)c2c1 | 0 | 6 | 26* | 26* | 1 | 10
COc1ccccc1Cn1c(-c2ccccc2OC)nc2ccccc21 | -3 | 6 | 27* | -1 | 3 | 1
O=C(CN1C(=O)C2CCCCC2C1=O)N1CCN(c2ccccc2)CC1 (stereo not drawn) | -1 | -5 | 0 | 2 | -2 | 12
NS(=O)(=O)c1ccc(CCNC(=O)c2ccc3nccnc3c2)cc1 | 7 | / | 30* | 8 | / | 4
CCN(CC(=O)Nc1sc2c(c1C#N)CCC(C)C2)Cc1nc2ccccc2c(=O)[nH]1 (stereo not drawn) | 7 | -4 | 4 | 27* | 5 | 2
Cn1cnnc1Sc1ccc(/C=C(\CCC(=O)O)c2nc3ccccc3s2)cc1[N+](=O)[O-] | -3 | -6 | 7 | 26* | 0 | 3
C/C(=N\NC(=O)c1ccc(C)cc1C)c1ccc2c(c1)OCO2 | -6 | 0 | 0 | 2 | 3 | 4
CC12CC(O)C3C(CCC4=CC(=O)CCC43C)C1CCC2=CCO (stereo not drawn) | 2 | / | / | 1 | / | 6
CC(/C=C1\SC(=S)N(CCCC(=O)Nc2ccc(C(=O)O)c(O)c2)C1=O)=C\c1ccccc1 | / | 17* | 31* | / | 1 | /
CN(Cc1ccc(F)cc1)C(=O)c1cccc(NS(=O)(=O)c2ccccc2)c1 | 4 | 1 | 25* | 13 | 2 | -2
CC(C)(C)C(=O)Nc1cccc(-c2nc3ccccc3c(=O)o2)c1 | 27 | -2 | -1 | 2 | 3 | 8
N#CCC(=O)Nc1ccc(C(=O)OCC(=O)c2ccc3c(c2)NC(=O)CO3)cc1 | -7 | 16* | 3 | -5 | 2 | 2
CCN(C(=O)CSc1cc(-c2ccccc2)c2ccc(OC)cc2n1)C1CCS(=O)(=O)C1 (stereo not drawn) | -4 | 6 | 26* | 3 | 4 | 10
CC(C)(C)C(=O)COC(=O)c1ccc2c(c1)C(=O)N(Cc1ccco1)C2=O | -2 | -1 | 1 | 0 | 4 | 17
CC1Cc2cc(/C(O)=C3/C(=O)C(=O)N(CCCn4ccnc4)C3c3ccncc3)ccc2O1 (stereo not drawn) | -3 | -2 | 3 | -1 | 3 | -3
CCOC(=O)c1c(NC(=O)CSc2nnc(CNc3ccc(OC)cc3)n2C)sc(C)c1C | 8 | 4 | 4 | 26* | 4 | 8
SMILES | PAFAH2 FP inh | PP1 counter | pPAFAH FP inh | PAFAH1B2 FP inh | PP5 primary | PAFAH1B3 inh
COc1ccccc1NC(=O)COC(=O)C12CC3CC(CC(Cl)(C3)C1)C2 | 1 | 3 | -4 | 24 | 3 | 4
CCC(C)Sc1ccc(-c2nc3ccc(C)cn3c2NCc2ccccc2)cc1OC (stereo not drawn) | 9 | 12 | 27* | 10 | 7 | 2
Cc1ccc(CSc2nc3c(c(=O)[nH]2)CCC3)cc1 | 2 | -14 | 8 | 25* | 5 | 10
O=C(OCC(=O)C12CC3CC(CC(C3)C1)C2)c1ccccc1O | 10 | / | 4 | 12 | / | -2
COc1cccc(/C=C2/Sc3ccc(C(=O)NCCN4CCCC4)cc3NC2=O)c1 | -8 | -1 | 34* | -1 | 5 | 3
O=c1[nH]c2c(c3c1CCCC3)CCCC2 | 4 | 0 | 6 | 6 | 2 | 5
Cc1cc(N/N=C/c2cccc(F)c2)nc(NCc2ccccc2)n1 | 15 | 9 | 2 | 2 | 2 | 0
CC1CC(C)CN(C(=O)CNS(=O)(=O)c2ccc(Br)s2)C1 (stereo not drawn) | 4 | -2 | -3 | 22 | 3 | 8
CCCC(=O)N/C(N)=N/c1nc(C)c2cc(C)ccc2n1 | / | 10 | 6 | / | -1 | /
COc1cc(C(=O)NS(=O)(=O)c2ccccc2C)ccc1Cc1cn(C)c2ccc(NC(=O)OC3CCCC3)cc12 | / | 24* | 24 | / | 2 | /
O=C(c1ccco1)N1CCN(c2ccc(F)cc2)CC1 | -1 | -1 | 2 | 1 | 0 | 2
COc1ccc(S(=O)(=O)/N=C2/NC(=O)/C(=C/c3ccco3)S2)cc1 | 28 | 1 | 32* | -2 | 1 | 19
CC(C)C(=O)Nc1nc2cc3c(cc2s1)OCCO3 | -7 | -4 | 0 | 3 | 3 | 3
Cc1nc(NC(=O)c2ccccc2)sc1-c1csc(Nc2ccc(C(=O)O)cc2)n1 | 32* | / | / | 16 | / | 29*
COc1cccc(C(=O)Nc2ccc3c(c2)C(=O)c2ccccc2C3=O)c1 | 10 | 33* | 11 | -2 | 2 | -1
COCCNC(=O)CSc1cc(-c2ccccc2)c2ccc(OC)cc2n1 | 1 | 4 | 30* | 1 | 3 | 6
C[C@H](CO)N1C[C@H](C)[C@@H](CN(C)C(=O)Nc2ccc3c(c2)OCO3)Oc2c(NC(=O)Nc3ccc(C(F)(F)F)cc3)cccc2C1=O | -9 | / | 0 | 28* | / | 3
